Results filed as inconclusive are left out. Calls of active or inactive are those of the source. Unless noted, calls follow the shape of the dose curve; as a rule, active = well fitted curve in the direction sought with a large enough effect in the repeat runs; inconclusive = weak or mixed curves; inactive = no such curve, though single readings can be large; an effect the other way counts as inactive or inconclusive.
Key:
[1] = qHTS assay for small molecule agonists of the p53 signaling pathway (AID 651631; calls by dose curve; also: nearly all actives have a fitted effect of over 15% in size)
In short: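 HCT-116 p53RE-bla reporter line, 16 h compound treatment at 37 °C, then fluorescence after 2 h with B/G FRET substrate.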

[2] = qHTS assay for small molecules that induce genotoxicity in human embryonic kidney cells expressing luciferase-tagged ATAD5 (AID 651632); also: nearly all actives have a fitted effect of over 15% in size
In short: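 Genotoxicity read-out via ATAD5-luciferase: HEK293T cells, 16 hr compound incubation at 37C, Amplite detection.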

[3] = qHTS assay for small molecule agonists of the p53 signaling pathway - cell viability (AID 651633; calls by dose curve;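 also: p53RE-bla HCT reporter cells with a stable beta-lactamase p53 reporter; series mostly up to about 83 µM; nearly all actives have a fitted effect of over 30% in size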)
In short: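 Viability counter-read: CellTiter-Glo luminescence (30 min, room temperature) in the same p53RE-bla plates. These plates had been exposed to compounds for 16 h at 37 C.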

[4] = qHTS assay for small molecules that induce genotoxicity in human embryonic kidney cells expressing luciferase-tagged ATAD5 - cell viability (AID 651634; calls by dose curve; also: nearly all actives have a fitted effect of over 25% in size)
In short: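 Live-cell protease activity (CellTiter-Fluor, fluorescence) indicates viability. HEK293T cells with luciferase-tagged ATAD5; 15.5 hr compound treatment at 37C.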

[5] = qHTS assay for small molecule disruptors of the mitochondrial membrane potential - cell viability (AID 720634; calls by dose curve;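 also: human HepG2 liver cancer cells; series mostly up to about 83 µM; nearly all actives have a fitted effect of over 20% in size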)
In short: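 Human hepatoma HepG2 cells were treated for 1 hr with test chemicals, then given m-MPI dye and CellTiter-Glo. Cell viability reflects luminescence proportional to cellular ATP.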

[6] = qHTS assay to test for compound auto fluorescence at 590 nm (red) in HepG2 cells (AID 720674)
In short: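 We screened compounds on adherent HepG2 cells, incubating them for an hour at 37 C in 5% CO2 before reading emission at 590 nm under 540 nm excitation; values reflect equivalence to Rose Bengal sodium fluorescence.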

[7] = qHTS assay to test for compound auto fluorescence at 535 nm (green) in HepG2 cells (AID 720675)
[8] = qHTS assay to test for compound auto fluorescence at 460 nm (blue) in HEK293 cells (AID 720678)
In short: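 HEK293 cells (2,000 per well, medium with 10% dialyzed FBS) attached for 4-5 hr at 37C, then received compound and stood overnight at 37C, 5% CO2. Blue fluorescence was read at Ex/Em 405/460 nm and expressed relative to triamterene.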

[9] = qHTS assay to test for compound auto fluorescence at 590 nm (red) in HEK293 cells (AID 720679)
In short: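 HEK293 cells (2,000/well, medium with 10% dialyzed FBS) attached for 4-5 hr at 37C, received 23 nL compound and were incubated overnight at 37C, 5% CO2. Red fluorescence was then read at 540/590nm Ex/Em, referenced to Rose Bengal sodium.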

[10] = qHTS assay to test for compound auto fluorescence at 535 nm (green) in HEK293 cells (AID 720680)
[11] = qHTS assay to test for compound auto fluorescence at 460 nm (blue) in HEK293 cell free culture (AID 720681)
In short: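 Blue fluorescence (Ex 405/Em 460 nm, triamterene-equivalent) was read immediately after pin transfer of compound or DMSO into medium (DMEM, 10% FBS) without cells.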

[12] = qHTS assay to test for compound auto fluorescence at 535 nm (green) in HEK293 cell free culture (AID 720682)
In short: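 Steps: dispense DMEM/10% FBS into empty wells; pin in compound or DMSO; measure fluorescence at 485/535 nm. Values are fluorescein equivalents.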

[13] = qHTS assay to test for compound auto fluorescence at 590 nm (red) in HEK293 cell free culture (AID 720683)
In short: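 Red-channel autofluorescence of compounds in culture medium (DMEM, 10% FBS), no cells, measured at 540/590 nm. Rose Bengal sodium is the reference fluorophore for equivalence.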

[14] = qHTS assay to test for compound auto fluorescence at 590 nm (red) in HepG2 cell free culture (AID 720684)
In short: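 Plate contents were MEM with 10% FBS plus test compound or DMSO, no cells. Fluorescence was recorded with 540 nm excitation and 590 nm emission.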

[15] = qHTS assay to test for compound auto fluorescence at 535 nm (green) in HepG2 cell free culture (AID 720686)
[16] = qHTS assay to test for compound auto fluorescence at 460 nm (blue) in HepG2 cells (AID 720687)
In short: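 Blue-channel autofluorescence (Ex/Em 405/460 nm, triamterene-equivalent) was measured after 1 hr compound exposure at 37 C, 5% CO2. Cells were HepG2, plated overnight at 37 C in MEM plus 10% FBS.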

[17] = molecular target: Glucocorticoid receptor (Homo sapiens) (UniProt P04150); assay: qHTS assay to identify small molecule agonists of the glucocorticoid receptor (GR) signaling pathway (AID 720691; active = well fitted activation curve with a large enough effect in the signal ratio in the repeat runs, not every such curve was filed as active; the % refers to the signal ratio)
Glucocorticoid receptor (Homo sapiens), sequence (P04150 whole entry, looked up): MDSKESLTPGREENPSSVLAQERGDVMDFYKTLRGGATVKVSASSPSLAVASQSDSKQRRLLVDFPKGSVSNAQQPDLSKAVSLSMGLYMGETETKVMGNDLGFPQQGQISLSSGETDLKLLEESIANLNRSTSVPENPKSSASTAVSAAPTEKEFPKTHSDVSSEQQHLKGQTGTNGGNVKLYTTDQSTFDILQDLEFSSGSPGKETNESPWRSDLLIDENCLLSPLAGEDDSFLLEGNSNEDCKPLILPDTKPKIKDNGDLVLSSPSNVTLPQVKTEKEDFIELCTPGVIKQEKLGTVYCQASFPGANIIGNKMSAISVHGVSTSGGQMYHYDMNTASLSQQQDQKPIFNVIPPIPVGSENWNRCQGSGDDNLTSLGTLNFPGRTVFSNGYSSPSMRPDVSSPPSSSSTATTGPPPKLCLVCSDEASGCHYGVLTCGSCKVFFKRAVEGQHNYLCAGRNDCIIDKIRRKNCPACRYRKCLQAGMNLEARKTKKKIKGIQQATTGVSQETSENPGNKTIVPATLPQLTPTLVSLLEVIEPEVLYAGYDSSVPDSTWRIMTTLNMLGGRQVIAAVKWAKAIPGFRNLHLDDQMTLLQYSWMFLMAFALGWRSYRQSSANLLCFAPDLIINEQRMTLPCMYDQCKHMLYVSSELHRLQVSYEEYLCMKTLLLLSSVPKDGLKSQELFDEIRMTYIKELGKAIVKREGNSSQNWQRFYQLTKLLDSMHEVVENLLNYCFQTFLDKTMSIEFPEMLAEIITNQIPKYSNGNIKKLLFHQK
In short: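 Beta-lactamase reporter activity, read as fluorescence intensity, was measured in GR-bla HeLa cells exposed to compounds for 18 h at 37 C and then loaded with LiveBLAzer B/G FRET substrate for 2 h at room temperature.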

[18] = molecular target: Glucocorticoid receptor (Homo sapiens) (UniProt P04150); assay: qHTS assay to identify small molecule antagonists of the glucocorticoid receptor (GR) signaling pathway (AID 720692; active = well fitted inhibition curve with a large enough effect in the signal ratio in the repeat runs, not every such curve was filed as active; the % refers to the signal ratio)
In short: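 Fluorescence from cleaved LiveBLAzer B/G FRET substrate reports GRE-driven beta-lactamase in HeLa cells; compounds are tested against 5 nM dexamethasone (final) over 18 h at 37 C, substrate incubation 2 h at room temperature.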

[19] = qHTS assay to test for compound auto fluorescence at 460 nm (blue) in HepG2 cell free culture (AID 720685)
In short: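 Compound (23 nL) or DMSO pinned into cell-free MEM with 10% FBS; blue fluorescence read at 405/460 nm excitation/emission, expressed as auto-fluorescence equivalency to triamterene.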

[20] = qHTS assay for small molecule disruptors of the mitochondrial membrane potential (AID 720635)
In short: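 Mitochondrial membrane potential tracked with Mito-MPS dye, red aggregates (ex 540/em 590 nm) against green monomers (ex 490/em 535 nm). Compound treatment 1 hr at 37C, dye 30 min in HepG2.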

Measured: Potency

COc1ccccc1Oc1c(NS(=O)(=O)c2ccc(C(C)(C)C)cc2)nc(-c2ncccn2)nc1OCCO
not listed: [19] | [20]
inactive: all other assays above

CCC=CC#N
not listed: [20]
inactive: all other assays above

FC(F)(F)c1ccccc1Cl
not listed: [4] | [6]
inactive: all other assays above

O=c1[nH]ncc2ccccc12
not listed: [4] | [8]
inactive: all other assays above

O=C1CCCCCCCCCCOCCCCO1
not listed: [4]
inactive: all other assays above

C(=C\c1ccccc1)/c1ccccc1
not listed: [6] | [10] | [12] | [17] | [18] | [20]
inactive: all other assays above

O=C(/C=C/c1ccc(O)c(O)c1)O[C@@H]1C[C@@](OC(=O)/C=C/c2ccc(O)c(O)c2)(C(=O)O)C[C@@H](O)[C@@H]1O
not listed: [10] | [12] | [20]
inactive: all other assays above

— PubChem BioAssay (Tox21)
